Assay outcomes: PubChem, National Center for Advancing Translational Sciences (NCATS)
RE007 growth inh: qHTS Assay for Inhibitors of the HIV-1 protein Vpr; Potency, µM (highest dose often 92.2 µM), inactives show at the highest dose activity change, negative = less growth, most hits filed as inhibitors; 360,000 compounds, 0.21% hits; S. pombe RE007 Vpr strain, BacTiter-Glo ATP luminescence, 24 h; active means well fitted falling curve with a large enough effect; inconclusive means small, poorly fitted or top-dose-only effect; inactive means no such curve, though single readings can be large or run the other way; further: on the % scale 0 is the no-effect control and ±100 the full control effect; nearly all actives have a fitted effect of over 50% in size
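Fission yeast RE007 carrying one integrated HIV-1 vpr copy, seeded at OD 0.01 in PMG+AL medium with 23 nL pinned compound. Grown 24 h at 30 degrees; viability read by BacTiter-Glo luminescence after 5 min.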
NS1 inh: qHTS Assay for Inhibitors of Influenza NS1 Protein Function; Potency, µM (series often up to 46.1 µM), for the others: top-dose activity, positive = more growth; 270,000 compounds, 0.4% hits; AID 2326, 2010; calls by dose curve; further: actives are rising curves; nearly all actives have a fitted effect of over 50% in size
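Read-out: OD600 growth recovery of NS1-expressing budding yeast. Cells grown overnight at 30C in -URA glucose medium, washed, resuspended and diluted 1:100 in 2% galactose assay medium, pH 6.0. Same strain lacking NS1 served as positive control.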
SARS PLpro yeast: qHTS of Yeast-based Assay for SARS-CoV PLP | S. cerevisiae expressing SARS-CoV PLpro, growth rescue | Potency, µM (series often up to 32.9 µM), for the others: top-dose activity, positive = growth rescue, most hits filed as activators | 330,000 compounds, 0.19% hits; calls by dose curve; further: 0% is about no effect; nearly all actives have a fitted effect of over 55% in size
Pf growth 48h: Primary qHTS for delayed death inhibitors of the malarial parasite plastid, 48 hour incubation; P. falciparum luciferase growth in erythrocytes, 48 h; Potency, µM (titrated, usually from 28.7 µM), inactives show at the highest dose activity change, negative = inhibition, most hits filed as inhibitors; 310,000 compounds, 5.9% hits; further: on the % scale 0 is the no-effect control and ±100 the full control effect
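Read-out is firefly luciferase luminescence from an integrated reporter in P. falciparum, so falling signal marks reduced parasite growth. Infected erythrocytes were at 2% hematocrit and 0.1% parasitemia (final) in Albumax-supplemented RPMI 1640.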
Pf growth 96h: Primary qHTS for delayed death inhibitors of the malarial parasite plastid, 96 hour incubation; P. falciparum luciferase reporter growth, 96 h; Potency, µM (highest dose often 28.7 µM), without a hit: at the highest dose activity change, negative = inhibition, usual class: inhibitors; 320,000 compounds, 6.9% hits; AID 504834, 2011; further: on the % scale 0 is the no-effect control and ±100 the full control effect
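Luminescence readout: decreased luciferase signal marks inhibited growth of reporter-expressing P. falciparum in infected red cells (2% hematocrit, 0.05% parasitemia final), exposed to compound two generations (96 h, 37 C, 5% CO2).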
An asterisk follows results filed as active; ? = inconclusive; nt = no result given. A selection: hits, their analogues and other compounds. The true share with any hit is near 9.5%. Unless noted, the call rests on the fitted dose curve; in most records, active means well fitted inhibition curve with a large enough effect; inconclusive means small, poorly fitted or top-dose-only effect, or another doubt; inactive means no such curve, though single readings can be large or run the other way. Potency means the concentration at half of the fitted maximal effect.

SMILES	RE007 growth inh	NS1 inh	SARS PLpro yeast	Pf growth 48h	Pf growth 96h
Cc1oc(-c2cccc(Cl)c2)nc1CN1CCC(C(=O)NCCCN2CCCC2=O)CC1	-5%	0%	1%	nt	12µM*
CN(C)Cc1ccc(-c2cc3onc(-c4ccccc4)c3c(=O)n2C)cc1	nt	-11%	nt	nt	nt
Oc1c(CN2CCCCC2)ccc2cccnc12	-16%	nt	nt	nt	nt
Cn1c(=O)cc(SCC(=O)NCC2COc3ccccc3O2)c2ccccc21 (configuration not stated)	0%	-6%	6%	4%	2.9µM*
Cc1cc(N2CCOCC2)nc(-c2ccccc2O)n1	-24%	-3%	11%	14%	2.3µM*
CCc1nonc1NC(=O)c1oc2ccccc2c1C	-17%	-15%	-1%	9.3µM*	?
Cc1nc(-c2ccncc2)nc(NCCNc2ccc(C(F)(F)F)cn2)c1Cl	4%	2%	-5%	3.7µM*	2.3µM*
COc1ccc(Nc2ncc(C(=O)N3CCN(c4ccc(F)cc4)CC3)c3ccccc23)cc1	9%	-10%	3%	?	1.9µM*
CC(C(=O)N1CCOCC1)c1ccc([N+](=O)[O-])cc1 (configuration not stated)	-7%	18%	-6%	6%	35%
O=C(CSc1nnc(-c2cccs2)n1Cc1ccccc1)NCc1ccc2c(c1)OCO2	7%	6%	-8%	nt	?
COc1ccc(CN(C)C(=O)c2cccc(NS(=O)(=O)c3ccccc3)c2)cc1F	22%	3%	0%	?	1%
O=C(NC1CCCCC1)C(c1ccc2ncccc2c1)N(Cc1ccc2c(c1)OCO2)C(=O)c1cccs1 (configuration not stated)	-8%	-16%	-1%	?	5.9µM*
CC(=O)[C@]1(O)Cc2c(O)c3c(c(O)c2[C@@H](O[C@H]2C[C@H](N)[C@H](O)[C@H](C)O2)C1)C(=O)c1c(O)cccc1C3=O	nt	nt	nt	2.4µM*	1.5µM*
O=C(COC(=O)Cc1c(F)cccc1Cl)Nc1nnc(-c2ccccc2)o1	-15%	nt	nt	1%	5%
Cc1c(C)c2c(c(C)c1OC(=O)c1cccnc1)CC[C@@](C)(CCC[C@H](C)CCC[C@H](C)CCCC(C)C)O2	nt	nt	nt	5%	12%
O=C(Nc1cccs1)Nc1c(F)c(F)cc(F)c1F	1%	5%	14%	?	4.7µM*
C/C=C(\C)C(=O)NCCN1C2=NC[C@H](Cc3ccccc3)N2C[C@H]1Cc1ccc(O)cc1	-6%	4%	1%	-21%	3.7µM*
O=C(NCc1ccccc1)C(c1ccccc1F)n1c(=O)c(-c2ccco2)nc2ccccc21 (configuration not stated)	1%	nt	nt	nt	nt
COc1ccc2nc(C)cc(NCc3cccc(C(F)(F)F)c3)c2c1	-5%	-10%	-3%	0.93µM*	?
Cc1cc(C)c(NC(=O)CNC(=O)c2ccccc2OCc2c(C)noc2C)c(C)c1	-6%	nt	3%	19%	1%
CCN(Cc1nc2cc(Cl)ccc2c(=O)[nH]1)C(=O)CN1C(=O)NC2(CCCCC2C)C1=O (configuration not stated)	0%	nt	6%	?	-7%
Fc1ccc(-c2csc3ncnc(Cl)c23)cc1	0%	-9%	13%	0.23µM*	?
CCc1ccccc1NC(=O)c1ccccc1Sc1ccc([N+](=O)[O-])cc1Cl	7%	8%	-13%	12µM*	-17%
CSc1nc2ccccc2n1Cc1c(Cl)cccc1Cl	-24%	-8%	10%	nt	12µM*
COc1ccc(N/N=C/c2c(C(=O)O)ccc3ccccc23)cc1	-6%	-87%	4%	2.6µM*	7.4µM*
CCCCc1nnc(NC(=O)CN2C(=O)NC3(CCCCC3)C2=O)s1	-4%	4%	1%	10%	-2%
